From PubChem
Anesthetic bind = candidate novel general anesthetic via apoferritin binding | apoferritin/1-aminoanthracene competitive binding, fluorescence | Potency, µM (doses to about 77.5 µM), inactives show top-dose activity change, negative = displacement, usual class: inhibitors | 350,000 tested, 0.074% active | AID 485281; note: potency is the fitted concentration of half-maximal effect; % is set by controls: 0 for no effect and ±100 for the full control effect; nearly all actives have a fitted effect of over 20% in size
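Probe: 1-aminoanthracene (50% saturated, PBS). Protein: horse-spleen apoferritin, 10 uM. Incubation: 10 min, room temperature. Detection: 380 nm excitation, 535 nm emission. Analysis: normalized response, four-parameter Hill.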
N370S GC = N370S glucocerebrosidase modulation, Gaucher chaperone candidate; 330,000 tested, 0.092% active; N370S GC spleen homogenate, 4MU-glucoside fluorescence; Potency, µM (titrated, usually from 59.4 µM), for inactives: at the highest dose activity change, negative = inhibition, most hits filed as inhibitors; P04062;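 note: potency is the fitted concentration of half-maximal effect; 0% = full enzyme activity and -100% = no enzyme basal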
Glioma ERSR ind = ER stress response induction in glioma; U87-MG GRP78 promoter luciferase reporter, 16 h; Potency, µM, for inactives: at the highest dose activation, most hits filed as activators; 420,000 tested, 0.02% active; note: potency is the fitted concentration of half-maximal effect; series mostly up to about 76 µM; % of control where 0% means no effect; nearly all actives have a fitted effect of over 35% in size
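Stably transfected U87-MG human glioma cells carrying a GRP78-based luminescent sensor were seeded at 1000 cells/well, pin-dosed with compounds and incubated 16 h. Luciferase reagent was then added, and end-point luminescence was read after 10 min at room temperature.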
a7 integrin act = integrin-mediated muscular dystrophy alleviation activation; 350,000 tested, 0.064% active; Potency, µM (doses to about 38.3 µM), for the others: at the highest dose activation, hits mostly activators; AID 624291; alpha7betagal myoblasts, beta-gal FDG fluorescence, 48 h;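 note: potency is the fitted concentration of half-maximal effect; 100% = response of the positive control SU9516; nearly all actives have a fitted effect of over 60% in size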
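Alpha7betagal+/- myoblasts (passage 13) were plated 16-24 hr, then exposed to compounds (1:260 dilution of DMSO stock) for 48 hours at 37C. After MPER lysis, β-galactosidase reporter activity was read as FDG fluorescence (ex 480/em 540) after 30 minutes.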
CBFb-RUNX1 inh = CBF-beta/RUNX1 interaction disruption | Q01196+Q13951 | 230,000 tested, under 10 active | AlphaScreen CBFb-His/RUNX1-biotin binding, biochemical | Potency, µM (series often up to 59.8 µM), inactives show at the top dose activity, negative = inhibition, hits mostly inhibitors | AID 1477; note: % of control where 0% means no effect
Target sequence (Q01196 whole entry, looked up): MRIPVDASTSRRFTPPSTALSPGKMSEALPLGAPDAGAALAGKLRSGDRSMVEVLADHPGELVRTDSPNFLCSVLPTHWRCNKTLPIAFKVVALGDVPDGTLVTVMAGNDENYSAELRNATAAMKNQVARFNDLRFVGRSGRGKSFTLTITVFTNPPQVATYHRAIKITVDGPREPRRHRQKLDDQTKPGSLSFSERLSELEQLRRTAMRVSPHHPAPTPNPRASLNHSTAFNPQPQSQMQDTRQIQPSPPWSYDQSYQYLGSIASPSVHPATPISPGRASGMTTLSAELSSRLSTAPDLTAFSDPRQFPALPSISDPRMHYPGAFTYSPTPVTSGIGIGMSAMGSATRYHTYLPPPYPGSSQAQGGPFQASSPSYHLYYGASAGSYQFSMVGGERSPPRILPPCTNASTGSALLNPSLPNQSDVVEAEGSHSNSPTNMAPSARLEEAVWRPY
Target sequence (Q13951 whole entry, looked up): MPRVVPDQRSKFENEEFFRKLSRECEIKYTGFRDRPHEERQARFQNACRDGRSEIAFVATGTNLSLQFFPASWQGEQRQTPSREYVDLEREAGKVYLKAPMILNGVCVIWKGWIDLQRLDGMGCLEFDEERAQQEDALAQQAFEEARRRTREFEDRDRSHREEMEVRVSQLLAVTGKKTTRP
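AlphaScreen proximity signal reports loss of binding between His-tagged CBF-beta and biotin-labelled RUNX1, each at 30 nM. Proteins are pre-associated for 20 minutes, compounds added for 15 minutes, then beads for 90 minutes, all at ambient temperature.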
ClpP mod = qHTS Assay for Activators of ClpP; 340,000 tested, 1.9% active; purified B. subtilis ClpP, FRET peptide cleavage, 20 min; AID 651965, 2013; Potency, µM (titrated, usually from 57.5 µM), inactives show at the top dose activity change, negative = active; ATP-dependent Clp protease proteolytic subunit (Bacillus subtilis (strain 168)), P80244; active = well fitted falling curve with a large enough effect; inconclusive = small, poorly fitted or top-dose-only effect; inactive = no such curve, though single readings can be large or run the other way; note: potency is the fitted concentration of half-maximal effect; the source files actives as falling curves though it sought activators and does not explain the sign; nearly all actives have a fitted effect of over 65% in size
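FRET quenching reversal measured ClpP activation: 10 microg/mL B. subtilis ClpP at pH 8 with the FRET-FV decapeptide, read at 430 nm after 320 nm excitation. The 20-min minus 0-min signal was scaled between DMSO/no-enzyme wells and ADEP (5.8 microM final).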
Numbers without * were called inactive; ? = inconclusive; . = not tested or not shown; [ ] = remark or other dose. The entries come from a sample that favours hits as a whole. Unless noted, calls come from the whole dose curve; as a rule, active = well fitted curve in the direction sought with a large enough effect; inconclusive = small, poorly fitted or top-dose-only effect, or another doubt; inactive = no such curve, though single readings can be large; an effect the other way counts as inactive or inconclusive.

SMILES	Anesthetic bind	N370S GC	Glioma ERSR ind	a7 integrin act	CBFb-RUNX1 inh	ClpP mod
Cc1ccc(S(=O)(=O)c2c(N)n(CC3CCOC3)c3nc4ccccc4nc23)cc1 (stereo not drawn)	119%	?	-1%	-6%	16%	13µM*
N#Cc1c(C(F)(F)F)cc(-c2ccccc2)[nH]c1=O	107%	?	-2%	-20%	-1%	?
COc1ccc2cc(C(=O)NCc3ccco3)c(=Nc3ccc(C(=O)O)cc3)oc2c1	-4%	2%	1%	-11%	6%	20µM*
C=CS(=O)(=O)O	.	.	-4%	.	.	.
COc1cc2c(cc1CC=C(C)C)C(=O)C[C@@H](c1ccc(O)cc1)O2	-21%	-4%	-12%	.	6%	.
Clc1ccc(-c2cn3cccnc3n2)cc1Cl	-5%	-11%	0%	17%	-3%	11µM*
COc1ccccc1NS(=O)(=O)c1cc(NC(=O)Nc2ccccc2)ccc1N1CCCCC1	0%	7%	-4%	13%	-15%	25µM*
CCc1ccc(OCC(=O)Nc2cc(-c3nc4cc(C)ccc4o3)ccc2C)cc1	-5%	.	-1%	.	.	4µM*
O=C(O)c1cc2cccc([N+](=O)[O-])c2[nH]1	.	.	-4%	.	.	1%
COCCN(C)C(=O)c1cnn(-c2ncc3c(n2)-c2ccccc2CCC3)c1C1CC1	.	.	-1%	.	.	.
Cc1ccc2nc(SCC(=O)N3CCCC3)nc(=O)n2c1	.	3%	-2%	-2%	.	25µM*
Cc1ccc2cc(C#N)c(SCC(=O)NNC(=O)Cc3ccccc3)nc2c1	1%	2%	-3%	11%	-6%	28µM*
COc1ccc(CCN(C)C(=O)CSc2nnc(C3CC3)n2N)cc1OC	.	2%	-1%	-7%	.	25µM*
Oc1ccc(C(c2nnnn2C2CCCCC2)N2CCOCC2)cc1 (stereo not drawn)	-3%	-19%	-4%	-23%	-2%	.
Cn1c(=O)c2c(nc(Br)n2CC(=O)c2cccs2)n(C)c1=O	-9%	2%	1%	-16%	3%	28µM*
Cc1cc2n(n1)C(c1c[nH]c3ccccc13)Nc1ccccc1-2 (stereo not drawn)	-7%	10%	2%	-12%	9%	22µM*
CC1CCCCC12NC(=O)N(CC(=O)OCc1ccccc1F)C2=O (stereo not drawn)	.	.	-7%	21%	.	3%
Cc1cc(=O)oc2cc(OCC3CC(c4ccc(Cl)cc4)=NO3)ccc12 (stereo not drawn)	?	.	0%	0%	3%	28µM*
CCCc1cc(-n2ccnc2C)n2c(nc3ccccc32)c1C#N	.	.	-2%	-23%	.	.
CC(C)CC(=O)Nc1ccc(-c2nc3ccccc3c(=O)o2)cc1	11%	14%	2%	0%	-7%	11µM*
CCc1nc(N2CCCC2)c(C#N)c2c1CCCC2	-12%	18%	-6%	-1%	4%	20µM*
Cc1nc(Sc2nnnn2C2CC2)c2c(-c3ccccc3)csc2n1	.	.	-1%	.	.	-2%
Cc1cc(=O)oc2cc(OCc3ccc(S(=O)(=O)N4CCOCC4)cc3)ccc12	-2%	2%	-2%	-3%	-2%	3.2µM*
O=C(CSc1nc2c([nH]c3ccccc32)c(=O)n1-c1ccc(F)cc1)NCC1CCCO1 (stereo not drawn)	-3%	.	-4%	.	.	22µM*
CN(CCO)C(=O)c1cn(C2CCN(Cc3cccc(C(F)(F)F)c3)CC2)nn1	.	.	-4%	.	.	.
SMILES	Anesthetic bind	N370S GC	Glioma ERSR ind	a7 integrin act	CBFb-RUNX1 inh	ClpP mod
COc1cccc(-n2ccnc2SCC(=O)Nc2nccs2)c1	-7%	-20%	-1%	-7%	-9%	28µM*
CC(C)c1ccc(Nc2ncnc3onc(-c4ccc(F)cc4)c23)cc1	-15%	.	-1%	.	.	22µM*
COc1ccc(CNC(=O)c2cc3cccc4c3n2CC(C)S4)c(OC)c1 (stereo not drawn)	49%	.	-6%	.	.	14µM*
O=C(c1cc(-c2cccs2)nc2ccccc12)N1CCN(S(=O)(=O)c2ccccc2)CC1	15%	1%	-4%	4%	1%	25µM*
CC1CN(C(=O)/C=C/c2ccc3c(c2)OCO3)CC(C)O1 (stereo not drawn)	-9%	3%	4%	10%	10%	28µM*
Cn1c(=O)n(-c2ccc(C(C)(C)C#N)cc2)c2c3cc(-c4cnc5ccccc5c4)ccc3ncc21	.	.	-1%	.	.	4%[115 µM]
CC1Cn2c(C(=O)NCc3cccc(Br)c3)cc3cccc(c32)S1 (stereo not drawn)	56%	.	2%	.	.	32µM*
O=C(NCCN1CCOCC1)c1cnn(-c2nccc(-c3ccccc3F)n2)c1C1CC1	.	.	3%	.	.	.
COc1ccc(C(=O)Nc2ccc3nc(SCc4ccc(C)cc4)sc3c2)cc1	-9%	.	1%	.	.	25µM*
COC(=O)c1ccc2[nH]c(C)cc(=O)c2c1	-14%	5%	2%	-7%	5%	28µM*
CC(C)N1CCc2c(sc(N)c2C#N)C1	-7%	18%	-2%	-30%	-20%	25µM*
COc1cc(/C=c2\[nH]c(=O)/c(=C/c3cc(OC)c(OC)c(OC)c3)[nH]c2=O)cc(OC)c1OC	.	.	-3%	.	.	2%
CC12C=CC(=O)C=C1CCC1C2C(O)CC2(C)C1CCC2(O)C(=O)COC(=O)CCC(=O)O (stereo not drawn)	.	.	-3%	.	.	.
COC(=O)C1CSC(C(=O)OC)N1C(=O)Nc1ccc(Cl)cc1 (stereo not drawn)	?	10%	-5%	0%	-1%	32µM*
CC(C)CN(Cc1c(O)ccc2c3c(c(=O)oc12)CCC3)CC(C)C	51%	?	-5%	0%	-1%	13µM*
CC(C)c1onc(-c2c(Cl)cccc2Cl)c1COc1ccc(/C=C/c2cccc(C(=O)O)c2)c(Cl)c1	?	10%	-2%	.	-4%	.
Cc1cccc2nc(CNC(=O)CN3Cc4ccccc4OC(c4ccccc4F)C3)cn12 (stereo not drawn)	.	.	-3%	.	.	.
